Source: PubChem (National Center for Advancing Translational Sciences (NCATS))
aSyn rescue: qHTS of alpha-syn Inhibitors; Potency, µM (highest dose often 46.1 µM), inactives show at the highest dose growth rescue (activation), hits mostly activators; Yeast expressing alpha-synuclein, growth rescue, BacTiter-Glo, 24 h; 370,000 tested, 0.14% active; note: % of control where 0% means no effect; nearly all actives have a fitted effect of over 65% in size
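Galactose-induced alpha-syn yeast (OD600=0.02, raffinose-pregrown) + pinned cpd, 24 hr, 30 deg C; growth by BacTiter-Glo luminescence. Growth restoration scores as activation.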
TDP43 rescue: qHTS of TDP-43 Inhibitors; TDP-43 expressing yeast growth rescue, BacTiter-Glo, 24 h; Potency, µM (highest dose often 46.1 µM), without a hit: at the highest dose growth rescue (activation), actives largely listed as activators; 410,000 tested, 1.8% active; AID 652104, 2013; note: % of control where 0% means no effect; nearly all actives have a fitted effect of over 50% in size
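Luminescence from BacTiter-Glo reports growth of TDP-43-expressing yeast after 24 hr at 30 deg C with compound. Cells were raffinose-pregrown to mid-log, then seeded in galactose medium at OD600=0.02.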
FUS suppressor: qHTS for Suppressors of FUS Proteinopathy: Primary screen using FUS-linked yeast assay | 390,000 tested, 0.24% active | Potency, µM (highest dose often 76.6 µM), most hits filed as activators | S. cerevisiae FUS-expressing, growth rescue, OD600, 24 h;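 note: plate controls were DMSO vehicle for no effect and reference control for full effect; nearly all actives have a fitted effect of over 55% in size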
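Yeast expressing FUS under galactose induction, OD 0.005 in 2% galactose medium; compounds in a dilution series, 24 h at 30C. Growth rescue by absorbance at 600 nm; CP55940 positive control, DMSO negative.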
Abeta yeast res: qHTS for compounds that reverse cellular toxicity of Amyloid beta (A-beta) peptide in yeast: Primary Screen | yeast expressing A-beta42, growth rescue, OD600, 48 h; response scale: 0% DMSO, 100% iron-clioquinol control | Potency, µM (doses to about 46.1 µM), most hits filed as activators | 410,000 tested, 0.063% active; note: nearly all actives have a fitted effect of over 55% in size
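Yeast A-beta toxicity model in growth medium with pinned compounds, 48 h at 30 C; growth read as absorbance at 600 nm. Normalized to FeCl3/clioquinol equimolar mix (positive) and DMSO (negative).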
Starred values were filed as active, the others as inactive; i = inactive; ? = inconclusive; nt = no result shown; [ ] = another dose, or the depositor's remark. Most compounds without a hit are left out; they make up all but 2.1% or so of the library. Calls come from the whole dose curve; as a rule, active = well fitted curve in the direction sought with a large enough effect; inconclusive = small, poorly fitted or top-dose-only effect, or another doubt; inactive = no such curve, though single readings can be large; an effect the other way counts as inactive or inconclusive. Potency is the fitted concentration of half-maximal effect.

SMILES	aSyn rescue	TDP43 rescue	FUS suppressor	Abeta yeast res
COc1ccc(Cl)cc1NC(=S)NCCc1ccc(F)cc1	-13%	32µM*	i	?
CC(C)OCCCNc1sc(S(=O)(=O)c2ccccc2)nc1S(=O)(=O)c1ccc(Cl)cc1	nt	12%	32µM*	i
CCOC1(c2ccccc2)OC(=O)c2ccccc21 (stereo not given)	-13%	4%	i	i
O=C(C1CCCN(S(=O)(=O)c2cc(Cl)ccc2Cl)C1)N1CCCCCC1 (stereo not given)	3%	11µM*	nt	i
Cc1cc(Cl)cc(Cl)c1OCC(=O)NCc1ccco1	5%	14µM*	i	i
CC1=C(C(=O)NCCc2ccc(Cl)cc2)C2(CCCCC2)OC1=O	nt	23%	i	i
Cc1ccc2oc(-c3ccc(C)c(NC(=O)COc4ccccc4C)c3)nc2c1	-4%	nt	nt	nt
O=C(Oc1cccc(NC(=O)c2ccccc2Cl)c1)c1ccc([N+](=O)[O-])cc1	15%	13µM*	i	i
COC(=O)C1=C(C)N(Cc2ccccc2)C(=S)N[C@H]1c1ccc(Br)cc1	4%	16µM*	?	i
Cc1ccccc1OCCCCn1c(C2CC(=O)N(c3ccccc3Cl)C2)nc2ccccc21 (stereo not given)	nt	11µM*	i	?
Cc1nc(N)sc1-c1csc(Nc2ccccn2)n1	4%	9%	i	i
CC(C)=CCC/C(C)=C/CC/C(C)=C/CCC1(C)CCc2cc(O)ccc2O1 (stereo not given)	-8%	nt	nt	nt
COc1ccc(OC)c(S(=O)(=O)N2CCC(C(=O)NCc3cccs3)CC2)c1	nt	nt	i	nt
O=C(Nc1ccc(C(O)(C(F)(F)F)C(F)(F)F)cc1)c1ccc(F)cc1Cl	nt	nt	i	nt
CCc1ccc(C2NC(=S)NC3=C2C(=O)N(c2ccccc2OC)C(c2ccc(CC)cc2)N3)cc1 (stereo not given)	-22%	6%	?	i
CCOc1ccc(NCc2nnc(SCc3ccc(Cl)cc3)n2-c2ccccc2)cc1	?	25µM*	nt	i
Cc1c(NC(=S)NC(=O)C(C)(C)C)cccc1[N+](=O)[O-]	1%	14µM*	i	i
O=C(c1ccc(F)cc1Cl)N1CCC(Oc2cccnc2)CC1	nt	nt	i	nt
Cc1ccc(-c2nc3ccc(Cl)cn3c2Cc2ccccc2C(F)(F)F)cc1	7%	22µM*	?	i
CCCCCOC(=O)c1c(N)n(CCOC)c2nc3ccccc3nc12	3%	18µM*	i	i
COc1ccccc1-c1nnc(C2CCN(C(=O)c3cccc(Cl)c3)CC2)o1	nt	20µM*	i	i
O=C1C=C(c2cc(F)ccc2F)C[C@@H](c2ccc(F)cc2)C1	10%	22µM*	i	i
CCCOc1cccc(C(=O)N(Cc2ccccc2)C2CCS(=O)(=O)C2)c1 (stereo not given)	8%	-17%	i	i
O=C1N[C@@H](Cc2ccccc2)COC(=O)[C@H](Cc2ccc(F)cc2)CC/C=C/C[C@@H]1CC(=O)N(CCO)Cc1ccccc1	2%	0%	?	i
O=C(Oc1ccc2ccc(O)cc2c1)C1CCCCC1	-4%	22µM*	i	i
SMILES	aSyn rescue	TDP43 rescue	FUS suppressor	Abeta yeast res
N#CCC[C@H]1CC[C@]2(CCCN(C(=O)c3ccc4ccccc4n3)C2)O1	nt	nt	i	nt
Cc1nc2c(OCCOc3ccccc3)cccn2c1N(C)C(=O)CCC1CCCC1	10%	?	i	i
CCc1ccc(/C=C2\SC(=S)N(CCCC(=O)N(CCO)c3ccccc3)C2=O)cc1	20%	35µM*	22µM*	i
CC(C)c1c(C(=O)N/N=C/c2ccc3c(c2)OCO3)nnn1-c1nonc1N	-6%	11%	i	i
CCC(C)(O)c1[nH]c2ccc(C(F)(F)F)cc2c1C (stereo not given)	0%	18µM*	i	14µM*
COc1ccc(-c2cn[nH]c2-c2ccc(OCc3ccccc3)cc2O)cc1	3%	-7%	i	i
COc1ccc(NS(=O)(=O)c2cccc3ccccc23)cc1	?	11µM*	i	i
COc1ccc2c(c1OC)C(=O)OC2c1ccc(O)cc1 (stereo not given)	0%	nt	nt	nt
O=C(Cc1cccs1)Nc1ccc(S(=O)(=O)Nc2ncccn2)cc1	-14%	-1%	10µM*	i
CCCc1nc(SCC(=O)N2CCC(Cc3ccccc3)CC2)c2c(=O)n(C)c(=O)n(C)c2n1	1%	35µM*	i	i
C=C1C=C(C(F)F)n2ncc(C(=O)NCc3ccccc3)c2N1	0%	nt	nt	nt
COc1ccc(CNC(=O)c2cc3sccc3n2C)cc1	nt	35µM*	i	i
CC(CCl)n1c(=O)c2ccccc2n1C(=O)c1ccccc1 (stereo not given)	-11%	11µM*	i	i
COc1ccc(-n2c(SCC(=O)N/N=C(/C)c3cccc(O)c3)nc3ccccc3c2=O)cc1	nt	nt	i	nt
Cc1[nH]c2ccccc2c1SCCNC(=O)c1ccccc1F	nt	14µM*	i	14µM*
